Experimental data as given in PubChem BioAssay (NCI).
The panel holds about 83,000 compounds, 20% with a hit somewhere; the sample as a whole holds those more often.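 Interpretation: 100, growth as untreated; towards 0, rising growth inhibition; 0, no net growth; 0 to -100, cell death. Compounds scoring below 10 were considered active.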 Values without a mark were called inactive. The source made the active and inactive calls.

Key:
Assay in all cases: NCI-60 one-dose screen, 48 h (100 = growth as untreated, 0 = no growth, -100 = all killed)
Details in all cases: 10 µM unless noted
SN12C renal = test system: SN12C renal
UO-31 renal = test system: UO-31 renal
TK-10 renal = test system: TK-10 renal
ACHN renal = test system: ACHN renal
CAKI-1 renal = test system: CAKI-1 renal
A498 renal = test system: A498 renal
CCRF-CEM leukemia = test system: CCRF-CEM leukemia
MOLT-4 leukemia = test system: MOLT-4 leukemia
SR leukemia = test system: SR leukemia

| Structure (SMILES) | growth (SN12C renal) | growth (UO-31 renal) | growth (TK-10 renal) | growth (ACHN renal) | growth (CAKI-1 renal) | growth (A498 renal) | growth (CCRF-CEM leukemia) | growth (MOLT-4 leukemia) | growth (SR leukemia) |
| --- | --- | --- | --- | --- | --- | --- | --- | --- | --- |
| COc1ccc(-c2nsc3c2NC(=O)CC3c2ccc3c(c2)OCCO3)cc1 (stereo not drawn) | 44.4% | 53.6% | 43.4% | 46% | 38.6% | 19% | 14% | 28.3% | 28.9% |
| COc1ccc(CSc2nnc(SCC(=O)Nc3ccc(Cl)cc3)s2)cc1 | 68.5% | 52.8% | 96.3% | 59.9% | 38% | 85.6% | 53.3% | 58% | 86.1% |
| Clc1ccc(Nc2nnc(-c3ccc4c(c3)OCO4)o2)cc1 | 96.6% | 86.9% | 94.6% | 102% | 98.4% | 97.5% | 100% | 82.7% | 83.4% |
| Nc1nc(Nc2cccc(F)c2)nc2ccccc12 | 34.2% | 23.7% | 29.9% | 44.8% | 38.3% | 43.9% | 26.2% | 39.5% | 13.2% |
| CN(C)c1ccc(/C=C/c2ccnc3c(O)cccc23)cc1 | 21.3% | -2.54% (active) | 41.6% | 12.7% | -3.49% (active) | 45.1% | 6.75% (active) | -13.2% (active) | -11.1% (active) |
| COc1ccc(C2NCCc3c2[nH]c2ccccc32)cc1CN1CCN(c2ccc(F)cc2)CC1 (stereo not drawn) | 55.6% | 2.15% (active) | 56.6% | 64.7% | 28.8% | 89.8% | 16.3% | 23.6% | 19.9% |
| CCCCCCn1c(=N)n(CC(O)COc2cccc(C)c2)c2ccccc21 (stereo not drawn) | 28.6% | -96.1% (active) | -86.4% (active) | -52.9% (active) | -21.6% (active) | -13% (active) | 1.25% (active) | -3.39% (active) | -28.5% (active) |
| CCOc1c(Br)cc(C2C(C(=O)OC)=CN(C)C=C2C(=O)OC)cc1OC | 78% | 38.2% | 69.3% | 64.4% | 75.8% | 99% | 72.7% | 59.6% | 8.75% (active) |
| O=C(Nc1ccc(Cl)cc1)N1CCN(c2ccc3nncn3n2)CC1 | 54.3% | 36.1% | 42.3% | 8.04% (active) | 29.3% | 21.5% | -9.45% (active) | -41.5% (active) | -40.5% (active) |
| Oc1c(CN2CCN(c3ccccc3F)CC2)cc(Br)c2cccnc12 | 8.15% (active) | -69.6% (active) | -84.1% (active) | -30.4% (active) | -17.3% (active) | 88.1% | 1.46% (active) | 5.58% (active) | -6.68% (active) |
| Nc1nonc1-n1nncc1-c1cccnc1 | 117% | 92.9% | 107% | 105% | 95.1% | 81.9% | 106% | 91.4% | 103% |
| c1ccc2cc3c(Nc4ccc(N5CCOCC5)cc4)ccnc3cc2c1 | 94.5% | 81.2% | 107% | 94.8% | 92.8% | 77.6% | 77.4% | 78.1% | 81.3% |
| CN=c1ccc2nc3ccc(N)cc3sc-2c1 | 17% | 60.7% | 49.4% | 42.2% | 28.2% | 79.9% | 21.5% | 1.3% (active) | 38% |
| COc1ccc(/C=C/C(=O)c2ccc3cc(OC)c(OC)cc3c2)cc1OC | 32.2% | 27.7% | 65.1% | 55.4% | 30.2% | 70.9% | 32.8% | 30.7% | 3.83% (active) |
| CC(=O)c1ccc(Cc2ccc(C(C)=O)s2)s1 | 98% | 88.2% | 94.9% | 100% | 96.4% | -68.7% (active) | 95.5% | 83.2% | 89.4% |
| CCCCC(O)(c1ccc(Cl)cc1)C(CN1CCOCC1)c1ccc(Cl)cc1 (stereo not drawn) | 9.55% (active) | 16.1% | 52.9% | 33.2% | 26.5% | 36% | 22.3% | 6.34% (active) | 5.35% (active) |
| COc1ccccc1N1C(=N)S/C(=C\c2ccc(OCc3ccccc3F)cc2)C1=O | 80.7% | 59.2% | 104% | 69.6% | 81.6% | 82% | 65.8% | 53% | 73.4% |
| COc1ccc(Cn2c(Br)c3c(c2-c2cc(OC)c(OC)c(OC)c2)CCc2sc(NC(C)=O)nc2-3)cc1 | 71.9% | 13.9% | 70.6% | 53.7% | 44% | 21.5% | 16.9% | 45.1% | 14.3% |
| O=CCCCC(O)C=O (stereo not drawn) | 97.6% | 81.5% | 104% | 103% | 101% | 98.7% | 102% | 94% | 90.5% |
| CCOC(=O)C1=C(C)N=c2s/c(=C\c3cc(Cl)ccc3O)c(=O)n2C1c1ccc(OC)cc1 (stereo not drawn) | 93.8% | 58.8% | 94.1% | 99.4% | 96.5% | 76.1% | 85.3% | 96.4% | 86% |
| O=C1OC(c2ccccc2)(c2ccccc2)c2ccsc21 | 98.8% | 88.6% | 101% | 97.9% | 101% | 96.6% | 89.2% | 76% | 84.5% |
| COc1ccc(Cn2c(Br)c3c(c2Br)-c2nc(NC(=O)c4ccc(OC)cc4)sc2CC3)cc1 | 85.1% | 44.9% | 89.4% | 51.8% | 76.2% | 65.9% | 85.3% | 94.7% | 67.4% |
| CCN(CC)c1cc(C)c2cc(NC(=O)c3cccc(OC)c3)ccc2n1 | 79.1% | 81.6% | 114% | 91.2% | 73.2% | 29.2% | 24.8% | 32.7% | 43.5% |
| CCC1=C[C@@H]2CN(C1)Cc1c([nH]c3ccccc13)[C@@](C(=O)OC)(c1cc3c(cc1OC)N(C)[C@H]1[C@@](O)(C(=O)OC)[C@H](OC(C)=O)[C@]4(CC)[C@@H]5C[C@@H]5CN5CC[C@]31[C@@H]54)C2 | 19.3% | 3.11% (active) | 24.2% | 19.6% | 24.9% | -24.5% (active) | 1.97% (active) | -3.35% (active) | -19.3% (active) |
| CCOC(=O)C1(C(=O)OCC)N=C(c2ccccc2)C=C1c1ccccc1 | 89.8% | 76% | 112% | 87.7% | 83.1% | 84.4% | 77.5% | 81.1% | 69.7% |
| N#C/C(=C1\SC(=O)CN1c1ccccc1)c1nc2ccccc2s1 | 91% | 53.2% | 135% | 93.6% | 89.9% | 82.4% | 84.4% | 84.2% | 76.4% |
| Cc1ccc(C)c(-c2csc(Nc3ccc(C)c(C)c3)n2)c1 | 66.3% | 40.3% | 51.6% | 58.9% | 78.2% | 65.7% | 6.99% (active) | 24.9% | -6.45% (active) |
